# F508del corr: CFTR F508del correction in bronchial cells | CFBE cells, YFP halide quenching; stimulated with forskolin plus potentiator P3; % fluorescence drop versus neutral controls | activity (quench increase), % at 7.58 µM | hit rate 0.36% among 350,000 | AID 720511;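 active = mean added fluorescence quench of at least 8% versus neutral control, with both replicates also reaching 8%; inconclusive = only one of the mean or replicate conditions met; inactive = mean below 8% and not both replicates reaching 8%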;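 note: cells transiently co-express mutant CFTR-F508del with the halide-sensitive YFP; corrector assay measuring rescue of mutant channel to the surface after 24 h compound exposure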
# LGR2 inh: Drosophila LGR2 receptor signaling inhibition; hit rate 0.35% among 380,000; inhibition, % at 9.99 µM; HEK293 LGR2, CRE-luciferase, bursicon-stimulated, 4 h; AID 720647;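 active = drop in luminescence signal, shown as inhibition above about 50% in the replicate tests, limit read from the data, passing the limit was not always enough; inconclusive = probably only some replicates passing the limit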;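 note: agonist challenge used bursicon conditioned medium at about half maximal strength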
# EWS-Fli inh: inhibitors of EWS/Fli oncoprotein transcriptional activity; inhibition, % at 12.6 µM; A673 NR0B1-luciferase reporter, viability-normalised; AID 651661; hit rate 0.67% among 350,000;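 active = mean inhibition of at least 50% after viability correction, with every replicate also passing that limit; inconclusive = mean reaches 50% but only one of two replicates passes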;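 note: firefly luciferase signal divided by Alamar Blue viability fluorescence both relative to DMSO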
# PAX8 reporter: PAX8 transcriptional activity inhibition; RMG-I TPO-luciferase reporter, SteadyGlo, 24 h; inhibition, % at 12.6 µM; hit rate 1.2% among 360,000; AID 652154;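 active = mean replicate inhibition at least 60% with every replicate also reaching 60%; inconclusive = only one of the two criteria is met; inactive = mean below 60% and not all replicates reaching 60%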;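 note: luciferase light reporting Pax8 driven TPO promoter activity; plate controls were median of neutral control wells for no effect and mitoxantrone controls for full effect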
# Starred values were filed as active, the others as inactive; ? = inconclusive; / = not tested or not shown. The list is not random: actives were taken first. Their share in the collection is about 1.8%.
SMILES,F508del corr,LGR2 inh,EWS-Fli inh,PAX8 reporter
CCN1CCN(CCNC(=O)c2ccc(/C=C3/Sc4ccccc4N(Cc4cccc(Cl)c4)C3=O)cc2)CC1,-5,52*,46,7
Cc1nc(CN(C)c2ncnc3ccc(-c4ccc5c(c4)OCO5)cc23)cs1,-1,24,37,66*
C[C@@H]1CCCCO[C@H](CN(C)Cc2ccc(C(F)(F)F)cc2)[C@H](C)CN([C@H](C)CO)C(=O)c2cc(NC(=O)Nc3ccccc3)ccc2O1,-6,5,23,64*
Clc1cc2cccnc2c2ccccc12,/,8,/,/
O=C(NC1CCCCCC1)c1[nH]c(C(F)(F)F)nc1-c1ccccc1,-3,-7,15,-9
Nc1nc(SCC(=O)Nc2cc(S(=O)(=O)N3CCOCC3)ccc2Cl)n[nH]1,0,4,3,-12
O=C(COC(=O)c1cc([N+](=O)[O-])ccc1N1CCOCC1)c1ccccc1Cl,4,-12,1,13
C=C1C(=O)OC2CC1C(O)CC(C)=CCCC(C)=CC(O)CC2C (configuration not stated),-2,/,4,101*
O=C(/C=C/c1ccco1)Nc1nc(-c2ccccn2)cs1,-3,22,-3,-54
CCOC(=O)c1ccc(NC(=O)c2cc(C)nn2-c2ccccc2)cc1,-1,7,6,-10
CC1CCN(CCOc2ccc(OCc3ccccc3)cc2)CC1,3,-19,-22,118*
CCCCn1c(N)c(N(CCOC)C(=O)C2CCN(C(=O)c3ccccc3C)CC2)c(=O)[nH]c1=O,-3,4,0,9
CCCC(=O)N1CCN(c2ccc(NC(=O)c3ccc([N+](=O)[O-])o3)cc2)CC1,-5,18,58*,90*
Oc1cc(NCc2ccc(F)cc2)cc2cccnc12,-3,-4,-5,73*
C[C@@H]1CN([C@@H](C)CO)C(=O)Cc2cc(NC(=O)c3ccncc3)ccc2O[C@@H]1CN(C)Cc1ccc(Cl)c(Cl)c1,5,3,/,26
Oc1ccc(N=Cc2ccc(-c3cccs3)s2)cc1,/,59*,/,/
Cc1ccc2c(c1)c(/C=C/c1cc[n+](C)cc1)c(C)n2C,-1,7,57*,?
CCOC(=O)C1=C(Cn2cnc3ccccc32)NC(=O)NC1c1ccc(Cl)cc1 (configuration not stated),-1,5,3,/
COc1ccc(-c2ccc3c(c2)[C@@H]2[C@@H](CCN2C(=O)C2CCCC2)[C@H](CO)N3C)cc1,-6,-11,-1,76*
O=C(c1nnsc1S(=O)(=O)c1ccc(Cl)cc1)N1CCOCC1,-12,102*,1,93*
COc1ccccc1C(NC(C)=O)c1cc(Cl)c2cccnc2c1O (configuration not stated),1,12,11,48
COc1ccc(NC(=O)Nc2ccc3c(c2)C(=O)N([C@H](C)CO)C[C@@H](C)[C@H](CN(C)Cc2ccc(C(F)(F)F)cc2)O3)cc1,3,3,2,12
CC(C)CC#Cc1cnc2c(c1)C(=O)N([C@@H](C)CO)C[C@H](C)[C@H](CN(C)S(=O)(=O)c1cn(C)cn1)O2,2,12,-9,-6
CN(CCc1ccccn1)C(=O)Nc1cc(Cl)cc(Cl)c1,-1,16,-16,-12
CCN1C(=O)CC(N2CCC(C(=O)N3CCCCCC3)CC2)C1=O (configuration not stated),1,-9,-1,-16
SMILES,F508del corr,LGR2 inh,EWS-Fli inh,PAX8 reporter
CCCn1c(CC)nc([N+](=O)[O-])c1S(=O)(=O)c1ccccc1,/,/,/,82*
COc1ccccc1NC(=O)N1CCCCN2[C@@H](CO)[C@H](c3ccc(-c4cccc(F)c4)cc3)[C@@H]2C1,-2,76*,0,27
Cc1ccc(NS(=O)(=O)c2ccc(-c3cnc(C4CC4)o3)cc2)cc1,7,-2,48,21
C[C@@H]1CN([C@H](C)CO)C(=O)c2cc(NC(=O)Nc3ccccc3)ccc2O[C@@H](C)CCCCO[C@@H]1CN(C)Cc1ccc(C(F)(F)F)cc1,-12,11,10,80*
COCC(=O)N1CC2(CCN(Cc3ccc(Cl)cc3)CC2)c2c([nH]c3cc(OC)ccc23)[C@@H]1CO,2,1,23,27
COc1cc2c(cc1OC)C(C)N(C(=O)c1nccnc1C(=O)O)CC2 (configuration not stated),0,-4,1,11
Cc1nnn(C23CC4CC(CC(CC(=O)Nc5cccc(F)c5)(C4)C2)C3)n1,-2,-11,6,13
COc1cc(OC)cc(C(=O)Nc2nc(CC(=O)NC(C)c3ccccc3)cs2)c1 (configuration not stated),1,12,5,-7
O=C(C[C@@H]1C[C@H]2c3cc(NC(=O)c4ccc5c(c4)OCO5)ccc3O[C@H]2[C@@H](CO)O1)NCCc1ccccc1,0,-13,0,-6
COc1ccccc1NC(=O)N1C[C@H](O)COC[C@@H]2O[C@@H](CC(=O)NCc3ccccc3)CC[C@H]21,1,-7,4,4
Cc1ccc(S(=O)(=O)N(C)C[C@H]2Oc3ccc(NS(=O)(=O)c4ccc(F)cc4)cc3CC(=O)N([C@H](C)CO)C[C@@H]2C)cc1,-1,19,2,-5
CNc1c2cccc(C)c2nc2c(C(=O)NCCN(C)C)cccc12,19*,16,58*,36
COc1cc(C(=O)NC2CCN(C)CC2)ccc1Nc1ncc2c(n1)N(CCc1ccccc1)CCC(=O)N2C,7,3,54*,-64
COc1ccc(S(=O)(=O)/N=C2\C=C(Nc3ccc(O)cc3)C(=O)c3ccccc32)cc1,7,101*,52*,108*
COCCN(C(=O)COC(=O)/C=C/c1nc2ccccc2s1)c1c(N)n(Cc2ccccc2)c(=O)[nH]c1=O,-1,-8,10,76*
CS(=O)(=O)Nc1cccc(-c2cc(NC=O)c3ncc(-c4ccc(F)c(Cl)c4)n3c2)c1,-2,-16,11,64*
N#CC(Cc1ccccc1OC(F)F)c1nc2ccccc2[nH]1 (configuration not stated),1,-8,-10,76*
C[C@@H]1CN([C@@H](C)CO)C(=O)c2cccc(NC(=O)c3nc4ccccc4s3)c2O[C@@H]1CN(C)C(=O)Nc1ccc(F)cc1,3,-22,-7,/
Cc1cscn1,-3,5,-2,/
O=C(c1cn(Cc2ccccc2)nc1-c1ccccc1)N1CCN(c2ccccn2)CC1,3,-2,54*,14
Cc1ccccc1S(=O)(=O)N1CC[C@@H]2[C@H](CO)Nc3ccc(-c4ccc(C#N)cc4)cc3[C@@H]21,-1,4,27,28
O=C(CCCN1C(=O)/C(=C/c2ccccc2)SC1=S)Nc1cccc(O)c1,2,7,4,66*
CC(C)(C)S(=O)N1Cc2cc(C(=O)Nc3ccc(-c4ccccc4)cc3)nc(-c3cccc(-c4cc5ccccc5o4)c3)c2[C@@H]1CCO (some centres not stated),-4,-8,-4,16
CCC(=O)Nc1cccc(NC(=O)c2ccccc2Br)c1,-1,2,-7,/
